This passage reports growth results from PubChem BioAssay (NCI).

Compounds without any hit were thinned out: in the full panel of roughly 83,000, 20% have a hit.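 Testing used 96-well plates and a 48-hour single-concentration exposure. Example: -40 means 40% of the starting cells died.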 A number with no mark means an inactive call. Calls of active or inactive are those of the source. How the source made its calls: active means growth percent below 10; inactive means the rest.

What all share (test): NCI-60 one-dose screen, 48 h (100 = growth as untreated, 0 = no growth, -100 = all killed)
The subject of one assay is NCI-H23 lung. The conditions noted are these: 10 µM unless noted.
The next assay concerns NCI-H226 lung. Conditions: 10 µM unless noted.
The next assay deals with NCI-H322M lung. Conditions: 10 µM unless noted.
A further assay deals with HOP-62 NSCLC. The conditions noted are these: 10 µM unless noted.
The subject of another assay is NCI-H522 lung. Conditions: 10 µM.
A further assay concerns A549/ATCC NSCLC. Conditions: 10 µM unless noted.
A further assay relates to 786-0 renal. The conditions noted are these: 10 µM unless noted.
In another assay the test system is COLO 205 colon. The conditions noted are these: 10 µM unless noted.
For another assay, the system named is DU-145 prostate. Conditions: 10 µM unless noted.
Another assay relates to K-562 leukemia. Conditions: 10 µM unless noted.
Another assay concerns MALME-3M melanoma. Conditions: 10 µM unless noted.
A further assay concerns MDA-MB-231 breast. Conditions: 10 µM unless noted.
The subject of the next assay is RXF 393 renal. The conditions noted are these: 10 µM unless noted.
For a further assay, the system named is SF-268 CNS. The conditions noted are these: 10 µM unless noted.
A further assay has as its system SF-295 CNS. The conditions noted are these: 10 µM unless noted.
For a further assay, the system named is SF-539 CNS. Conditions: 10 µM unless noted.
The next assay relates to UACC-257 melanoma. Conditions: 10 µM unless noted.
In another assay the test system is M14 melanoma. Conditions: 10 µM unless noted.
The subject of another assay is NCI-H460 lung. The conditions noted are these: 10 µM unless noted.
The next assay has as its system HOP-92 NSCLC. Conditions: 10 µM.

Regarding `O=C(C(=O)N1CCOCC1)c1ccc(O[C@H]2O[C@H](CO)[C@@H](O)[C@H](O)[C@@H]2O)cc1`, the growth is 99.9% with NCI-H23 lung; 95.8% in the assay with NCI-H226 lung; 91.7% in the assay with NCI-H322M lung; 111% in the assay on HOP-62 NSCLC; 93.9% in the assay with NCI-H522 lung; 106% with A549/ATCC NSCLC. For the same compound, the growth is 97.1% in the assay with 786-0 renal; 119% with COLO 205 colon; 122% with DU-145 prostate; 106% in the assay with K-562 leukemia; 102% with MALME-3M melanoma; 98.4% in the assay with MDA-MB-231 breast. In addition, the growth in the assay with RXF 393 renal is 103%; in the assay with SF-268 CNS, 123%; with SF-295 CNS, 107%; with SF-539 CNS it was 99.2%; in the assay on UACC-257 melanoma it was 107%; in the assay with M14 melanoma, 98.8%.
As to `CC1(C)CC(=O)C2=C(C1)Oc1nc(N)c(C#N)c(N)c1C2c1ccc(F)cc1` (stereo unspecified), the growth was 133% in the assay with NCI-H23 lung; 106% in the assay with NCI-H226 lung; 123% in the assay on NCI-H322M lung; 117% with NCI-H460 lung; 76.4% with HOP-92 NSCLC; 146% in the assay on NCI-H522 lung. Also, the growth with A549/ATCC NSCLC was 110%; in the assay on 786-0 renal, 94.2%; in the assay on COLO 205 colon, 127%; in the assay on DU-145 prostate, 95.7%; in the assay with K-562 leukemia, 85.9%; with MALME-3M melanoma it was 117%. Besides, the growth is 88.7% with MDA-MB-231 breast; -1.27% (active) in the assay with RXF 393 renal; 117% in the assay on SF-268 CNS; 110% with SF-295 CNS; 86.9% in the assay on SF-539 CNS; 94.8% in the assay with UACC-257 melanoma.
In the case of `O=C(NCCCl)Nc1nccnc1OCc1ccc(F)cc1`, the growth in the assay on NCI-H23 lung was 97.2%; in the assay on NCI-H226 lung, 100%; with NCI-H322M lung it was 104%; with HOP-62 NSCLC it was 91.4%; in the assay with NCI-H522 lung, 77.6%; in the assay with A549/ATCC NSCLC, 102%. The growth is 89% in the assay on 786-0 renal; 114% in the assay with DU-145 prostate; 99.4% in the assay with K-562 leukemia; 148% in the assay on MALME-3M melanoma; 87.6% with MDA-MB-231 breast; 109% in the assay with RXF 393 renal. Moreover, the growth was 99.2% in the assay with SF-268 CNS; 99.2% with SF-295 CNS; 109% in the assay on SF-539 CNS; 109% in the assay on UACC-257 melanoma; 95.3% with M14 melanoma.
Regarding `Oc1ccc([S+](c2ccc(O)cc2)c2ccc(O)cc2)cc1`, the growth with NCI-H23 lung was 106%; in the assay on NCI-H226 lung, 88.3%; in the assay with NCI-H322M lung it was 95.3%; with HOP-62 NSCLC, 94.3%; in the assay on NCI-H522 lung, 112%; in the assay on A549/ATCC NSCLC it was 98.7%. In addition, the growth with 786-0 renal was 106%; with COLO 205 colon, 102%; in the assay with DU-145 prostate, 120%; with K-562 leukemia, 94.7%; in the assay with MALME-3M melanoma, 106%; in the assay on MDA-MB-231 breast it was 117%. Besides, the growth is 94.6% with RXF 393 renal; 114% in the assay with SF-268 CNS; 96% in the assay with SF-295 CNS; 98.9% in the assay with SF-539 CNS; 98.4% in the assay with UACC-257 melanoma; 105% in the assay with M14 melanoma.
For `CCC(CCCN1C(=O)c2ccccc2C1=O)Nc1cc(OC)cc2c(C)ccnc12` (stereo unspecified), the growth with NCI-H23 lung is 117%; with NCI-H226 lung, 88.2%; in the assay on NCI-H322M lung, 104%; in the assay on NCI-H460 lung it was 114%; in the assay on HOP-92 NSCLC it was 72.4%; in the assay on NCI-H522 lung, 91.8%. The growth with A549/ATCC NSCLC was 103%; in the assay on 786-0 renal, 95.9%; in the assay with COLO 205 colon, 104%; in the assay with DU-145 prostate, 86.7%; with K-562 leukemia it was 72.4%; with MALME-3M melanoma it was 111%. The growth is 81.1% with MDA-MB-231 breast; -10.2% (active) in the assay with RXF 393 renal; 113% in the assay with SF-268 CNS; 93.3% in the assay on SF-295 CNS; 76.5% in the assay with SF-539 CNS; 88.6% with UACC-257 melanoma.
With `O=C(NCCO)C(F)(F)F`, the growth is 109% with NCI-H23 lung; 111% in the assay on NCI-H226 lung; 105% with NCI-H322M lung; 104% in the assay on HOP-62 NSCLC; 98.4% in the assay with A549/ATCC NSCLC; 93.9% in the assay with 786-0 renal. In addition, the growth in the assay on COLO 205 colon was 110%; with DU-145 prostate, 109%; with K-562 leukemia, 105%; in the assay on MALME-3M melanoma it was 95.6%; in the assay on MDA-MB-231 breast it was 107%; in the assay with RXF 393 renal, 108%. Besides, the growth in the assay on SF-268 CNS is 102%; in the assay on SF-295 CNS it was 95.5%; in the assay on SF-539 CNS, 93.5%; in the assay with UACC-257 melanoma, 99.3%; in the assay with M14 melanoma it was 101%.
Turning to `C=C1CCC2C3(C)COC(c4ccccc4)OC3CCC2(C)C1C/C=C1/C(=O)OCC1O` (stereo unspecified), the growth is 87.2% in the assay on NCI-H23 lung; 92.2% in the assay on NCI-H226 lung; 87.3% in the assay with NCI-H322M lung; 117% in the assay with HOP-62 NSCLC; 55.4% in the assay with NCI-H522 lung; 91% in the assay with 786-0 renal. Further, the growth was 99.8% with MALME-3M melanoma, 89.4% in the assay with MDA-MB-231 breast, 87.6% in the assay on SF-295 CNS and 80.6% in the assay on M14 melanoma.
`COc1cccc(CNC(=O)c2cccc(C3CC(=O)c4c(cc(OC)c(OC)c4OC)O3)c2)c1` (stereo unspecified): the growth in the assay with NCI-H23 lung was 99.1%; in the assay with NCI-H226 lung, 78.2%; in the assay on NCI-H322M lung it was 86.6%; in the assay on HOP-62 NSCLC, 66.7%; in the assay with NCI-H522 lung, 24.9%; with A549/ATCC NSCLC, 80.8%. Moreover, the growth was 24.8% in the assay on 786-0 renal; 101% in the assay on DU-145 prostate; 10.7% in the assay with K-562 leukemia; 71.3% with MALME-3M melanoma; 76.8% in the assay with MDA-MB-231 breast; 84.3% with RXF 393 renal. The growth in the assay on SF-268 CNS is 78.7%; with SF-295 CNS, 84.1%; with SF-539 CNS, 35.4%; in the assay on UACC-257 melanoma it was 67.8%; in the assay on M14 melanoma it was 41%.
As to `O=C1NCCN1/N=C/c1c(Cl)nc2n1CCS2`, the growth in the assay on NCI-H23 lung was 106%; with NCI-H226 lung, 151%; in the assay on NCI-H322M lung, 94.6%; in the assay on NCI-H460 lung, 111%; in the assay on HOP-92 NSCLC, 51.3%; with NCI-H522 lung, 34.3%. For the same compound, the growth with A549/ATCC NSCLC was 113%; in the assay with 786-0 renal, 90%; with COLO 205 colon, 133%; in the assay on DU-145 prostate, 85.8%; in the assay on K-562 leukemia it was 87.3%; in the assay with MALME-3M melanoma it was 91.7%. Besides, the growth is 130% with MDA-MB-231 breast; 150% in the assay on RXF 393 renal; 113% with SF-268 CNS; 111% with SF-295 CNS; 94.9% with SF-539 CNS; 105% in the assay with UACC-257 melanoma.
